Compound activity deposited in PubChem BioAssay by several laboratories.
KLK7 zymogen act = proKLK7 zymogen activators, primary screen, biochemical, fluorescence intensity; Kallikrein-7 (Homo sapiens), P49862; purified proKLK7, EDANS-DABCYL substrate fluorescence; 100% is mature enzyme control, 0% vehicle; activation, % at 7 µM; 370,000 tested, 0.9% active; AID 652039, 2013;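 active means activation above the mean of all tested compounds plus 3 SD, computed per campaign excluding outliers beyond control limits, cut at about 13% in these data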
NR3A LBD binder = binders of NR3A ligand-binding domain, primary screen, biophysical, differential scanning fluorimetry, uHTS. NR3A LBD differential scanning fluorimetry, Tm shift; 0% = protein alone, 100% = glycine-bound protein. Tm shift relative to glycine control, % at 25 µM. 340,000 tested, 2.5% active;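 active means melting temperature shift of at least 10% of the positive control shift, at one fixed dose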
rCAG binder = binders of r(CAG) RNA repeats, primary screen, biochemical, fluorescence | r(CAG) RNA repeat, TO-PRO-1 dye displacement fluorescence | inhibition, % at 3 µM | AID 651821, 2012 | 370,000 tested, 1.3% active;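 active means inhibition above the plate cutoff, the mean of all test compounds on that plate plus 3 SD, cut at about 35% in these data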;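 further: 0% = DMSO alone and 100% = 100 µM mitoxantrone as full dye displacement; higher means more dye released from RNA so lower well fluorescence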
ADAM10 inh = human ADAM10 inhibitors, primary screen, biochemical, QFRET, HTS. recombinant ADAM10, EDANS/DABCYL FRET peptide cleavage, 3 h. inhibition, % at 7 µM. 370,000 tested, 0.62% active. AID 720582, 2013;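 active means inhibition above a per-campaign cutoff equal to the mean of compounds falling between control-based bounds plus 3 SD, cut at about 20% in these data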;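 further: 0% = DMSO wells while the 100% control is not disclosed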
Target sequence (O14672 214-748 limits assumed): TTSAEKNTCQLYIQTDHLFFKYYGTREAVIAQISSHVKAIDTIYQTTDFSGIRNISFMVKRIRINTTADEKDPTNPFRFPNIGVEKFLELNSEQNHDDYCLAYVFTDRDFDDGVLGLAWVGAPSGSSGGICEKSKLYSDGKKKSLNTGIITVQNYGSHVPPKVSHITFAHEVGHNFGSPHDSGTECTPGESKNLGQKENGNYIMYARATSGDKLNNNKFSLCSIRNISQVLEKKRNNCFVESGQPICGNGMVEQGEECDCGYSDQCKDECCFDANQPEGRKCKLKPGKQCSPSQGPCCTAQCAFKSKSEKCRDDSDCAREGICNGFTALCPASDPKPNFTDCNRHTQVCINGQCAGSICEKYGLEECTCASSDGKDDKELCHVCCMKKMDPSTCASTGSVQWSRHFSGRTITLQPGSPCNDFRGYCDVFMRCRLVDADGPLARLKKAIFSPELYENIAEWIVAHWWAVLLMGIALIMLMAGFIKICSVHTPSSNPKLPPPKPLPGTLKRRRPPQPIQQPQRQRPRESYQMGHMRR
ADAM17 inh = ADAM17 inhibitors, primary screen, biochemical, QFRET. AID 720648, 2013. inhibition, % at 6.95 µM. 370,000 tested, 0.83% active. recombinant ADAM17, EDANS/DABCYL FRET peptide cleavage. Disintegrin and metalloproteinase domain-containing protein 17 (Homo sapiens), P78536;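 active means inhibition above the mean of compounds lying between control limits plus 3 SD, set per campaign, cut at about 8.5% in these data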;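 further: 0% = DMSO-only wells as the low control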
AHR act = AHR activators, primary screen, cell-based, luminescence, luciferase reporter, human. Aryl hydrocarbon receptor (Homo sapiens), P35869. AHR-responsive luciferase reporter cells. activation, % at 5 µM. 320,000 tested, 2.5% active; in the data active means activation above about 47%;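 further: 0% = vehicle wells and 100% = reference agonist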
Active calls of the source: *. This is a sample that favours compounds with a hit; in the whole collection about 7% have one here.

Results for CCCCCCCCCc1nc2sc3c(c2c(=O)n1NC(=O)c1ccccc1[N+](=O)[O-])CC(C)(C)OC3 ?
KLK7 zymogen act: -1; NR3A LBD binder: 20*; rCAG binder: 18; ADAM10 inh: -5; ADAM17 inh: -5; AHR act: -1

Results for Cc1ccc(NN=C2c3ccccc3-c3ccccc32)cc1 ?
KLK7 zymogen act: -2; NR3A LBD binder: 0; rCAG binder: 14; ADAM10 inh: -14; ADAM17 inh: -3; AHR act: 68*

What do the screens show for `C(=NN=Cc1c[nH]c2ccccc12)c1c[nH]c2ccccc12`?
KLK7 zymogen act: 0; rCAG binder: 4; ADAM10 inh: -11; ADAM17 inh: 0

What do the screens show for `O=C(c1ccc(Cl)c([N+](=O)[O-])c1)N(c1ccccn1)c1ccccn1`?
KLK7 zymogen act: 0; NR3A LBD binder: 15*; rCAG binder: -2; ADAM10 inh: -6; ADAM17 inh: 0; AHR act: 4

Results for Nn1cc(-c2ccccc2)nc1SCC(=O)N1CCN(S(=O)(=O)c2ccccc2)CC1 ?
KLK7 zymogen act: -1; NR3A LBD binder: -2; rCAG binder: 1; ADAM10 inh: 1; ADAM17 inh: -8; AHR act: 52*

Results for CCc1nc(SCC(=O)c2ccccc2)c2ccccc2n1 ?
KLK7 zymogen act: -1; NR3A LBD binder: -2; rCAG binder: -2; ADAM10 inh: -8; ADAM17 inh: -1; AHR act: 51*

How did O=C(/C=C/c1ccc(Cl)cc1)NC(=S)Nc1ccc(NC(=O)c2ccco2)cc1 do in these assays?
KLK7 zymogen act: 0; NR3A LBD binder: 34*; rCAG binder: 1; ADAM10 inh: 1; ADAM17 inh: -1; AHR act: -3

How did CC(=NCCc1c(C)[nH]c2ccc(OCc3ccccc3)cc12)C1=C(O)CC(c2ccccc2)CC1=O (configuration not stated) do in these assays?
KLK7 zymogen act: 0; NR3A LBD binder: 2; rCAG binder: 1; ADAM10 inh: 6; ADAM17 inh: -2; AHR act: 77*

How did O=C(Nc1ccc(Oc2ncnc3cc(Cl)ccc23)nc1)c1ccc(F)cc1 do in these assays?
NR3A LBD binder: 6; AHR act: 3

Results for N#CC1=C(N)N2C(=C(C#N)C1c1ccccc1)Sc1ccccc12 (configuration not stated) ?
AHR act: 88*

How did Cc1ccc(OCC(O)Cn2c(NCCc3ccccc3)nc3c2c(=O)[nH]c(=O)n3C)cc1 (configuration not stated) do in these assays?
KLK7 zymogen act: 0; NR3A LBD binder: 11*; rCAG binder: 3; ADAM10 inh: 9; ADAM17 inh: -1; AHR act: 1

How did O=C(Nc1ncc2c(n1)-c1ccccc1CC2)c1ccc(F)cc1 do in these assays?
KLK7 zymogen act: 0; NR3A LBD binder: 1; rCAG binder: -2; ADAM10 inh: -28; ADAM17 inh: -8; AHR act: 65*

What do the screens show for `COc1ccc(CCNC(=O)Nc2ccc3c(c2)[C@]2(CC(=O)N(CC(C)C)C2c2ccccc2)C(=O)N3C)cc1OC` (some centres not stated)?
KLK7 zymogen act: 0; rCAG binder: 1; ADAM10 inh: 2; ADAM17 inh: 5

What do the screens show for `Cc1cccc(NC(=S)N=Nc2c(O)n(CN3CCOCC3)c3ccccc23)c1C`?
KLK7 zymogen act: 0; NR3A LBD binder: 0; rCAG binder: 21; ADAM10 inh: 3; ADAM17 inh: 6; AHR act: 55*

Results for O=C(Nc1ccc2ccccc2c1)c1cccc(F)c1 ?
KLK7 zymogen act: 3; NR3A LBD binder: 20*; rCAG binder: 2; ADAM10 inh: 0; ADAM17 inh: -2; AHR act: 8

How did O=C1CCC(c2ccc(-n3ccnc3)cc2)=NN1 do in these assays?
KLK7 zymogen act: 0; NR3A LBD binder: 0; rCAG binder: 2; ADAM10 inh: 6; ADAM17 inh: -4; AHR act: 67*

How did Cc1cc(=O)oc(C)c1C(=O)NNC(=O)C1(C)CC1Br (configuration not stated) do in these assays?
KLK7 zymogen act: -1; NR3A LBD binder: -1; rCAG binder: 1; ADAM10 inh: -3; ADAM17 inh: 1; AHR act: 1

Results for COc1ccc(C2NCCc3cc(OC)c(OC)cc32)cc1OC (configuration not stated) ?
KLK7 zymogen act: 3; NR3A LBD binder: 0; rCAG binder: 1; ADAM10 inh: -1; ADAM17 inh: 0; AHR act: -1

How did CC1Cc2ccccc2N1C(=O)CSc1nnnn1Cc1ccccc1 (configuration not stated) do in these assays?
KLK7 zymogen act: 0; NR3A LBD binder: -1; rCAG binder: -5; ADAM10 inh: -1; ADAM17 inh: -4; AHR act: 48*

How did Cc1ccc2ccc(C3C(=O)c4ccccc4C3=O)nc2c1 do in these assays?
KLK7 zymogen act: 0; NR3A LBD binder: -3; rCAG binder: 4; ADAM10 inh: -8; ADAM17 inh: -1; AHR act: 58*

Results for CC(C)=CCCC(C)CN1CCC(N2CCC(C(=O)NC(C)C)CC2)CC1 (configuration not stated) ?
KLK7 zymogen act: 1; NR3A LBD binder: -2; rCAG binder: -6; ADAM10 inh: 0; ADAM17 inh: -4; AHR act: -2

What do the screens show for `COC(=O)C(CN)CN1C(=O)c2ccccc2C1=O` (configuration not stated)?
KLK7 zymogen act: 0; rCAG binder: 1; ADAM10 inh: 3; ADAM17 inh: 0

Results for O=C(COC(=O)c1ccco1)c1ccc2ccccc2c1 ?
KLK7 zymogen act: -12; NR3A LBD binder: 10*; rCAG binder: 2; ADAM10 inh: -76; ADAM17 inh: -25; AHR act: 0

What do the screens show for `O=C(Nc1ccc(Cl)cc1)C1CCCN1S(=O)(=O)c1cccc2cccnc12` (configuration not stated)?
KLK7 zymogen act: 0; rCAG binder: 3; ADAM10 inh: 1; ADAM17 inh: 2

Results for CCN(CC)C(=O)CC[C@H]1CC[C@]2(CCCN(C(=O)C(C)(C)C)C2)O1 ?
KLK7 zymogen act: 0; rCAG binder: -3; ADAM10 inh: 1; ADAM17 inh: 0

How did Cc1c(NS(=O)(=O)c2cccc(C(=O)OCC(=O)c3ccc(Cl)cc3)c2)c(=O)n(-c2ccccc2)n1C do in these assays?
KLK7 zymogen act: 1; NR3A LBD binder: 1; rCAG binder: 9; ADAM10 inh: -5; ADAM17 inh: -1

Results for COc1ccccc1Nc1nc(C)cc(C)c1C(N)=O ?
KLK7 zymogen act: 0; NR3A LBD binder: 1; rCAG binder: -3; ADAM10 inh: 3; ADAM17 inh: -3; AHR act: 39
